# Sfp inh – Sfp phosphopantetheinyl transferase inhibition; Potency, µM, inactives show largest response in the series, negative = inhibition, actives largely listed as inhibitors; 3.5% of 310,000 active; Biochemical Sfp PPTase activity, qHTS; Q9F4F7;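 further: the enzyme is Sfp with the accession as filed and its product quenches rhodamine fluorescence; potency means the concentration at half of the fitted maximal effect; 0% = enzyme reaction without inhibitor and -100% = no enzyme wells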
#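 Fluorescence-quenching assay: 15 nM Sfp-PPTase preincubated 15 min at room temperature with compound, then 5 uM rhodamine-CoA and 12.5 uM BHQ-2-labelled YbbR peptide added. Fluorescence (ex 525/em 598 nm) read at start and after 30 min; difference gives rate.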
# VDR inhibitor – vitamin D3 receptor (human) inhibition; AID 504847; Potency, µM, for the others: max response, negative = inhibition, actives largely listed as inhibitors; P11473; 0.93% of 400,000 active; VDR-SRC2-3 peptide fluorescence polarization, 2 h; further: potency means the concentration at half of the fitted maximal effect
#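 FP read-out; VDR + SRC2-3 coactivator peptide; 23 nl compound by pintool; 2 h RT incubation; reagents held at 4 deg C, protected from light.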
# PLK1 PBD block – blocks phosphopeptide binding to human PLK1 polo-box domain; Plk1 PBD binding of FITC phosphopeptide, fluorescence polarization; P53350; AID 720504; Potency, µM, for the others: max response, negative = inhibition, most hits filed as inhibitors; 2.8% of 360,000 active; further: potency means the concentration at half of the fitted maximal effect; series mostly up to about 57 µM; nearly all actives have a fitted effect of over 65% in size
# Target sequence (P53350 whole entry, looked up, the tested form may be a part): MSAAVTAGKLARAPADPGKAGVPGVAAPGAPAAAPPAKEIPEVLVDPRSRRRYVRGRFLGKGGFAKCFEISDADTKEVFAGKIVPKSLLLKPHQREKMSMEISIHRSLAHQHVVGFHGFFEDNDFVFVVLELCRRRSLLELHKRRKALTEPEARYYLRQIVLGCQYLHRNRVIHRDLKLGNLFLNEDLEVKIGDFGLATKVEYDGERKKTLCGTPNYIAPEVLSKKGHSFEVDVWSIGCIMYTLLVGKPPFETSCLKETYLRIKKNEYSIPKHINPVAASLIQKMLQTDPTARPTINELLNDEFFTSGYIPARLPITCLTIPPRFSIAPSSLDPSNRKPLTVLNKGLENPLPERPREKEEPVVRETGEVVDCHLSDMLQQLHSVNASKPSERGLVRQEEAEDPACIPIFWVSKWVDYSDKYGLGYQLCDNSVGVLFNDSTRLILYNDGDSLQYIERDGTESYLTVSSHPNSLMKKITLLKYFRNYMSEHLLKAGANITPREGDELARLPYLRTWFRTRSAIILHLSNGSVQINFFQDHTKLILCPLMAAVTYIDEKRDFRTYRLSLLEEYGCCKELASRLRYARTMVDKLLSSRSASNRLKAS
# 12-LOX inh – inhibitors of human 12S-lipoxygenase ALOX12 | P18054 | purified 12hLO, xylenol orange hydroperoxide absorbance | Potency, µM (highest dose often 108 µM), for inactives: top-dose activity change, negative = inhibition, usual class: inhibitors | 1.1% of 580,000 active | AID 1671190; further: potency means the concentration at half of the fitted maximal effect
#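 Purified human 12hLO (150 nM final) in 25 mM Hepes, 0.01% Triton X-100, pH 7.0 was preincubated 15 min at room temperature with compound. Then 40 uM arachidonic acid was added, 30 min. Hydroperoxide was read by Fe-XO absorbance ratio 573/405 nm.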
# Sfp PPTase conf – Sfp phosphopantetheinyl transferase inhibition, confirmation | Sfp PPTase enzymatic assay, qHTS titration | shares compounds with Sfp inh | 79% of 380 active | Potency, µM (top dose mostly 114 µM), without a hit: at the top dose activity change, negative = inhibition, hits mostly inhibitors | AID 2701;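 further: potency means the concentration at half of the fitted maximal effect; plate controls were uninhibited Sfp reaction for no effect and no enzyme control for full effect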
# Sfp PPTase gel – Inhibits B. subtilis Sfp phosphopantetheinylation | shares compounds with Sfp inh | purified Sfp, gel-based phosphopantetheinylation read-out | Potency, µM, usual class: inhibitors | 20% of 210 active | AID 2707;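 active means potency below 100 µM; inconclusive means dose-dependent response but potency above 100 µM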;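 further: band intensities scaled against SCH202676 control wells before curve fitting; potency is an IC50 for inhibitors of Sfp transfer activity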
# * marks the source's active call; other numbers are inactive results; i = inactive; ? = inconclusive; / = not tested or not shown; ! = a repeat was not active; [ ] = remark or other dose. The list is not random: actives were taken first. Their share in the collection is about 4.2%. Unless noted, the call rests on the fitted dose curve; in most records, active means well fitted curve in the direction sought with a large enough effect; inconclusive means small, poorly fitted or top-dose-only effect, or another doubt; inactive means no such curve, though single readings can be large; an effect the other way counts as inactive or inconclusive. Unless noted, on the % scale 0 is the no-effect control and ±100 the full control effect.
SMILES,Sfp inh,VDR inhibitor,PLK1 PBD block,12-LOX inh,Sfp PPTase conf,others
CCOc1ccc(C(=O)CC(NCc2cccs2)C(=O)O)cc1 (stereo not given),11.2µM*,25.1µM*,-27.9%,?,37.3µM*,
O=C(NCC1CCCO1)C(=O)N/N=C/c1c(F)cccc1Cl (stereo not given),20.6%,16.3%,-2.8%,-14.9%,/,
CC1(C)CC(NC(=O)Nc2ccc(OCC(F)(F)F)cc2)CC(C)(C)N1,/,/,/,-0.1%,/,
CCNc1nc(NCC)nc(N2CC(=O)N(CC(=O)OCC)C2=N)n1,/,17.9%,1.7%,-5.5%,/,
Cc1cccc(-c2nsc(SCC(=O)N3CCCC3)n2)c1,?,4.8%,?,0.0%,/,
CCOc1ccc(C(C)NC(=S)NCc2ccc(F)cc2)cc1 (stereo not given),16.8%,8.8%,2.5%,?,/,
O=C(CCCSc1nc2ccccc2s1)NCc1ccco1,-8.3%,-20.6%,-8.1%,-8.3%,/,
O=C(NNc1cccc(Cl)n1)Nc1ccc(Cl)cc1,-1.2%,-11.7%,-14.9%,-9.4%,/,
Oc1ccc(NCc2ccccc2OCc2ccc(Cl)cc2)cc1,/,?,/,124.0%,/,
C[C@@H](NC(=O)C1CC1)c1onc(-c2ccc(F)cc2)c1C(=O)O,/,/,/,3.1%[176 µM],/,
Cc1cc(CN(C)c2cc(C3CC(N)C3)nc(N)n2)no1 (stereo not given),/,/,/,10.7%,/,
CCN(CC)C(=O)CSc1nc(N)c(C#N)c(-c2cccs2)c1C#N,4.6%,-2.0%,-1.9%,0.0%,/,
N[C@@H](CO)C(=O)NNCc1ccc(O)c(O)c1O,28.2µM*,31.6µM*,/,/,?,Sfp PPTase gel=18.5µM*
CCN1CCc2nc(N)sc2C1,11.2µM*,89.1µM*,4.23µM*,73.2%,11.8µM*,Sfp PPTase gel=?
CCCCN(CCCC)CC(O)c1cc(Cl)cc2c1-c1ccc(Cl)cc1/C2=C/c1ccc(Cl)cc1 (stereo not given),44.7µM*,5.6%,/,-6.0%[22.9 µM],41.8µM*,Sfp PPTase gel=?
O=C(NCCCN1CCOCC1)c1sc2cc([N+](=O)[O-])ccc2c1Cl,0.891µM*,?,1.06µM*,/,2.35µM*,
O=C(NCc1ccc(F)cc1)c1ccc(-c2ccccc2)cc1,/,/,/,5.2%,/,
COc1ccccc1NC(=O)CSc1nnc(-c2ccccn2)n1Cc1ccco1,4.47µM*,-21.2%,-9.0%,0.8%,59.1µM*,Sfp PPTase gel=i
S=C(Nc1ccccn1)c1ccccn1,2.82µM*,-3.2%,26.7µM*,4.47µM*,52.7µM*,
Cc1c(C(=O)OCC2CCCO2)[nH]c2c1C(=O)CC(c1ccco1)C2 (stereo not given),15.8µM*,-10.9%,?,/,37.3µM*,Sfp PPTase gel=i
COc1ccccc1C(=O)Nc1ccc(OCc2cc(=O)n3ccc(C)cc3n2)cc1,/,10.8%,/,-12.1%,/,
Cc1sc2nc(SCc3nc(-c4cccs4)no3)n(-c3ccccc3)c(=O)c2c1C,3.98µM*,4.8%,-2.0%,-10.8%,5.91µM*,Sfp PPTase gel=i
NC(=O)CC(NC(=O)Cc1cccc2ccccc12)c1ccc(NCCOc2ccccc2)c([N+](=O)[O-])c1 (stereo not given),-27.1%,-15.3%,-13.2%,-12.5%,/,
CCOC(=O)c1c(S(=O)(=O)N2CCN(c3ccccc3OC)CC2)c(C)n(C)c1C,/,4.0%,/,-0.7%,/,
Cc1ccc(-n2c(-c3cccs3)nc3nc4ccccc4nc32)cc1,17.4%,/,/,-13.5%,/,
SMILES,Sfp inh,VDR inhibitor,PLK1 PBD block,12-LOX inh,Sfp PPTase conf,others
CCOC(=O)Cc1nnc(NC(=O)c2ncn[nH]2)s1,14.1µM*,5.7%,-5.6%,-3.2%,-3.8%,Sfp PPTase gel=i
CCC1S/C(=N/N=C/c2ccco2)N(Cc2ccc(F)cc2)C1=O (stereo not given),-20.8%,-8.9%,-16.6%,?,/,
COCCn1c(SCc2ccccc2F)nnc1-c1ccccc1,/,/,/,26.7%,/,
Cc1cccc(Nc2nc(NCc3ccco3)c3ccccc3n2)c1,2.51µM*,-3.8%,9.8%,?,37.3µM*,Sfp PPTase gel=i
CCN1CCN(C(=S)c2ccc(OC)cc2)CC1,11.2µM*,-0.3%,9.47µM*,-19.9%,14.8µM*,Sfp PPTase gel=i
c1ccc2c(c1)[nH]c1nc(SCCN3CCOCC3)nnc12,4.47µM*,-1.1%,26.7µM*,0.0%[57.4 µM],9.37µM*,
COC(=O)c1cccc(NC(=O)/C=C/c2cccc([N+](=O)[O-])c2)c1,-8.9%,3.3%,-5.6%,10.9%,/,
Nc1c(C(=O)Nc2ccccc2)sc2nc(-c3cccnc3)ccc12,7.94µM*,/,/,-23.2%,29.6µM*,Sfp PPTase gel=?
CC(=NNC(=S)N(Cc1ccccn1)Cc1ccccn1)c1cnccn1,/,-3.5%,-22.3%,?,/,
O=C(CN1C(=O)c2ccccc2S1(=O)=O)NCCSCc1ccccc1Cl,12.5%,-0.6%,-3.2%,?,/,
Cc1cc2nc3ccc(=[N+](C)C)cc-3sc2cc1N,25.1µM*,?,?,/,37.3µM*,
CC(C)c1ccc(Cn2ccc3c4c(N)nc(NC5CC5)nc4ccc32)cc1,5.01µM*,0.2%,/,21.7µM*!,13.2µM*,Sfp PPTase gel=?
Cc1csc(NC(=O)CSc2nc3[nH]c(=O)cc(O)c3s2)n1,/,-3.1%,-7.2%,24.2%,/,
COC(=O)C1=C(C)NC(=O)CC1c1cccc(F)c1 (stereo not given),/,/,/,37.2%,/,
Cc1ccc2nc(C)c(CC=C(Cl)Cl)c(Cl)c2c1,/,/,/,8.2%,/,
COc1cccc(-c2nn(C)c3sc(C(=O)NCc4ccc(C)o4)cc23)c1,3.55µM*,?,?,?,23.5µM*,
Cc1cccc(OCC(=O)NC(Cc2c[nH]c3ccccc23)C(=O)O)c1C (stereo not given),50.1µM*,8.4%,-25.1%,?,/,
CCOC(=O)c1nn(-c2ccc(C)cc2)c(=O)c2c(N)scc12,3.55µM*,12.6µM*,-14.3%,25.1µM*,18.7µM*,
O=C(O)Cc1sc(Nc2ccc(Cl)cc2)nc1-c1cccs1,1.26µM*,6.0%,?,14.1µM*,59.1µM*,
COc1ccc(-n2c(N)c(C(=O)NCc3cccnc3)sc2=S)cc1,17.8%,-6.0%,0.1%,7.4%,/,
CN(Cc1ccco1)C(=O)CCc1nc2sc3c(c2c(=O)[nH]1)CCCC3,-16.3%,?,-26.1%,/,/,
CCOC(=O)c1c(NC(=O)c2ccccc2Cl)sc2c1CCc1ccccc1-2,11.2µM*,?,6.7µM*,?,9.37µM*,
CSc1ccc(CNCc2ccc3c(c2)OCO3)cc1,-27.7%,-12.2%,-10.1%,?,/,
NS(=O)(=O)c1ccc(CCNC(=O)CCS(=O)(=O)c2ccc(Br)cc2)cc1,3.5%,-25.9%,?,-9.7%,/,
CC1=C(C(=O)OCC(Cl)(Cl)Cl)N2C(=O)C(NC(=O)Cc3ccccc3)C2SC1 (stereo not given),?,-10.5%,-28.7%,-9.3%,/,
Clc1ccccc1-c1nn2c(-c3ccncc3)nnc2s1,15.8µM*,?,23.8µM*,/,13.2µM*,
CC(C)(C)NS(=O)(=O)c1ccc(Oc2ncc(C(F)(F)F)cc2Cl)cc1,25.1µM*,4.4%,6.7%,-10.1%,52.7µM*,Sfp PPTase gel=i
CCc1nc2ccc(C(=O)NCc3ccc4c(c3)OCO4)cn2c1N(CCC(C)C)CCN(C)C,/,/,-7.3%,?,/,
